Results: PubChem BioAssay (Tox21)
Where “and” joins values, the source holds several entries; their conditions need not be identical. Equal entries are not always repeated. Inconclusive results are not listed. Some structures have more than one record in an assay (separate samples or runs), and their calls can disagree. Calls of active or inactive are those of the source. Unless noted, the call rests on the fitted dose curve; in most records, active means well fitted curve in the direction sought with a large enough effect in the repeat runs; inconclusive means weak or mixed curves; inactive means no such curve, though single readings can be large; an effect the other way counts as inactive or inconclusive.

Experiments:
[1] = qHTS assay to identify small molecule antagonists of the sonic hedgehog signaling (Shh) pathway (AID 1259369; calls by dose curve; further: nearly all actives have a fitted effect of over 45% in size; further: potency means the concentration at half of the fitted maximal effect)
Outline: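 Conditioned medium drives Shh signalling in 3T3Gli1-Luc cells; compounds in DMSO co-applied, 24hr at 37 C, then luciferase luminescence.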

[2] = target: Estrogen receptor beta (Homo sapiens) (UniProt Q92731); assay: qHTS assay to identify small molecule agonists of the estrogen receptor beta (ER-beta) signaling pathway (AID 1259377; active means well fitted activation curve with a large enough effect in the signal ratio in the repeat runs, not every such curve was filed as active; the % refers to the signal ratio)
Estrogen receptor beta (Homo sapiens), sequence (Q92731 whole entry, looked up): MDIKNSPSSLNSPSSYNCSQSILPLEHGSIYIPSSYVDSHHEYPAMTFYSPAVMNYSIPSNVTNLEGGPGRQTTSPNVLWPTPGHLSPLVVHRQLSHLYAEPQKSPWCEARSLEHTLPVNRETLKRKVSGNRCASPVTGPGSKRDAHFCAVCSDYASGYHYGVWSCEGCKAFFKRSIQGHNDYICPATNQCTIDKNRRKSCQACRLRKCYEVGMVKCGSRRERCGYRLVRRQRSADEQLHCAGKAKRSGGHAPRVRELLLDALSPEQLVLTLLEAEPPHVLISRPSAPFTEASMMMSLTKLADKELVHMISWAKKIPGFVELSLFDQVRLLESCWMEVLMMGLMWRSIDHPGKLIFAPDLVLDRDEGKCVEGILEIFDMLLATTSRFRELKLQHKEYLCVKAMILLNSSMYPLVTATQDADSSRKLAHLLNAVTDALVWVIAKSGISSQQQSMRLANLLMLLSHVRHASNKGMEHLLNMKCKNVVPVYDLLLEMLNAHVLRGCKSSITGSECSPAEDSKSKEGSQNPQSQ
Outline: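 Read-out: beta-lactamase FRET fluorescence. Cell line: ER-beta-UAS-bla HEK293T in 2% charcoal-stripped FBS. Exposure: 16 hr at 37C. Substrate step: 2 h at room temperature.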

[3] = target: Estrogen receptor beta (Homo sapiens) (UniProt Q92731); assay: qHTS assay to identify small molecule antagonists of the estrogen receptor beta (ER-beta) signaling pathway (AID 1259378; active means well fitted inhibition curve with a large enough effect in the signal ratio in the repeat runs, not every such curve was filed as active; the % refers to the signal ratio)
Outline: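 ER-beta-UAS-bla HEK293T cells in 2% charcoal-stripped FBS medium treated with compound plus 1nM final 17-beta-estradiol for 16 hr at 37C. Beta-lactamase reporter read by FRET substrate fluorescence after 2 hours at room temperature.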

[4] = qHTS assay to identify small molecule agonists of the androgen receptor (AR) signaling pathway in the presence of an antagonist - cell viability counter screen (AID 1259379);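 further: MDA-kb2 human breast cancer cells carrying an MMTV luciferase reporter; series mostly up to about 92 µM; nearly all actives have a fitted effect of over 25% in size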
Outline: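 A CellTiter-Fluor read-out measured viability of MDA-kb2 reporter cells (MMTV promoter with AR and GR response elements). Treatment: nilutamide 3.0uM final with compounds at 15 concentrations, 16 hr, 37C, 0% CO2.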

[5] = qHTS assay to identify small molecule agonists of the estrogen receptor beta (ER-beta) signaling pathway - cell viability counter screen (AID 1259380); further: nearly all actives have a fitted effect of over 30% in size
Outline: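 Cells used were ER-beta-UAS-bla HEK293T in medium with 2% charcoal-stripped FBS. They were treated for 16 hr at 37C. Viability came from CellTiter-Glo luminescence.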

[6] = qHTS assay to identify small molecule antagonists of the estrogen receptor beta (ER-beta) signaling pathway - cell viability counter screen (AID 1259382); further: series mostly up to about 92 µM; nearly all actives have a fitted effect of over 55% in size
Outline: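 Agonist-stimulated (1nM E2) ER-beta-UAS-bla HEK293T cells are incubated with library compounds for 16 hr at 37C. Cell viability is then assessed in the reporter-assay wells by adding CellTiter-Glo and reading luminescence after 30 min.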

[7] = qHTS assay to identify small molecule agonists or antagonists of the thyroid stimulating hormone receptor (TSHR) signaling pathway - wild type cell line counter screen (AID 1259384; calls by dose curve)
Outline: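 Wild-type Hek293 cells, 800/well, 18 h at 37C, then compound with Ro20-1724 for 30 min RT. cAMP by HTRF (cAMP-d2/anti-cAMP cryptate), 1 h RT, fluorescence read. 15 concentrations, triplicates.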

[8] = target: Thyrotropin receptor (Homo sapiens) (UniProt P16473); assay: qHTS assay to identify small molecule antagonists of the thyroid stimulating hormone receptor (TSHR) signaling pathway (AID 1259385; calls by dose curve; further: nearly all actives have a fitted effect of over 20% in size)
Thyrotropin receptor (Homo sapiens), sequence (P16473 whole entry, looked up): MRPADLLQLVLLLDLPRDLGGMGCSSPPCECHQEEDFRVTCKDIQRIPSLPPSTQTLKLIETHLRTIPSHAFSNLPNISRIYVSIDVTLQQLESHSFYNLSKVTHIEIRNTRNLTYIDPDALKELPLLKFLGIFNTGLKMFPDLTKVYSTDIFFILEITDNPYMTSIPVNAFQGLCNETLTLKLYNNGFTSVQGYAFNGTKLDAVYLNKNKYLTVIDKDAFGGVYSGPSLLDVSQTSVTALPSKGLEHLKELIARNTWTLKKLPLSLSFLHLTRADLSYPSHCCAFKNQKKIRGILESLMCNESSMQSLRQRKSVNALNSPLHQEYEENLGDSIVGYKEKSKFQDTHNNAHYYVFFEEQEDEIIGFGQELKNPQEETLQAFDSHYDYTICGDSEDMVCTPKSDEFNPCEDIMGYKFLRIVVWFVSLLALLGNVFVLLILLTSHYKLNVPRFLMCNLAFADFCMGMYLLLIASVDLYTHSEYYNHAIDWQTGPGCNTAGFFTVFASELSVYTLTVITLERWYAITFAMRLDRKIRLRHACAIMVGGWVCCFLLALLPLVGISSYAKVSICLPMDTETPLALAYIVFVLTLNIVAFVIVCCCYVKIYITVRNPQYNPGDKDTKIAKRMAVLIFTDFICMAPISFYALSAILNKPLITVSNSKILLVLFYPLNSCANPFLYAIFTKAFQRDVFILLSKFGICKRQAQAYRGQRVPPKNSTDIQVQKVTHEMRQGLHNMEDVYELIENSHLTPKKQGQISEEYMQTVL
Outline: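 TSHR-HEK293 cells (800/well) plated 18 h, then compounds with Ro20-1724 and TSH at 1.5 ng/mL final, 30 min at room temperature. cAMP quantified by HTRF (cAMP-d2/anti-cAMP-cryptate, 1 h); 15 concentrations in triplicate.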

[9] = qHTS assay to identify small molecule agonists of the estrogen receptor alpha (ER-alpha) signaling pathway in the presence of an antagonist - cell viability counter screen (AID 1259386);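 further: series mostly up to about 92 µM; cells exposed to compounds for 22 h at 37 °C before the viability read; nearly all actives have a fitted effect of over 30% in size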
Outline: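 ICI-182,780 at 10.0nM final accompanies the compound titration (15 concentrations, 22hr, 37C) on VM7Luc4E2 cells. The CellTiter-Fluor fluorescence readout runs in the same wells as the luciferase assay.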

[10] = target: Progesterone receptor (Homo sapiens) (UniProt P06401); assay: qHTS assay to identify small molecule agonists of the progesterone receptor (PR) signaling pathway (AID 1346784; calls by dose curve; further: nearly all actives have a fitted effect of over 30% in size)
Progesterone receptor (Homo sapiens), sequence (P06401 whole entry, looked up): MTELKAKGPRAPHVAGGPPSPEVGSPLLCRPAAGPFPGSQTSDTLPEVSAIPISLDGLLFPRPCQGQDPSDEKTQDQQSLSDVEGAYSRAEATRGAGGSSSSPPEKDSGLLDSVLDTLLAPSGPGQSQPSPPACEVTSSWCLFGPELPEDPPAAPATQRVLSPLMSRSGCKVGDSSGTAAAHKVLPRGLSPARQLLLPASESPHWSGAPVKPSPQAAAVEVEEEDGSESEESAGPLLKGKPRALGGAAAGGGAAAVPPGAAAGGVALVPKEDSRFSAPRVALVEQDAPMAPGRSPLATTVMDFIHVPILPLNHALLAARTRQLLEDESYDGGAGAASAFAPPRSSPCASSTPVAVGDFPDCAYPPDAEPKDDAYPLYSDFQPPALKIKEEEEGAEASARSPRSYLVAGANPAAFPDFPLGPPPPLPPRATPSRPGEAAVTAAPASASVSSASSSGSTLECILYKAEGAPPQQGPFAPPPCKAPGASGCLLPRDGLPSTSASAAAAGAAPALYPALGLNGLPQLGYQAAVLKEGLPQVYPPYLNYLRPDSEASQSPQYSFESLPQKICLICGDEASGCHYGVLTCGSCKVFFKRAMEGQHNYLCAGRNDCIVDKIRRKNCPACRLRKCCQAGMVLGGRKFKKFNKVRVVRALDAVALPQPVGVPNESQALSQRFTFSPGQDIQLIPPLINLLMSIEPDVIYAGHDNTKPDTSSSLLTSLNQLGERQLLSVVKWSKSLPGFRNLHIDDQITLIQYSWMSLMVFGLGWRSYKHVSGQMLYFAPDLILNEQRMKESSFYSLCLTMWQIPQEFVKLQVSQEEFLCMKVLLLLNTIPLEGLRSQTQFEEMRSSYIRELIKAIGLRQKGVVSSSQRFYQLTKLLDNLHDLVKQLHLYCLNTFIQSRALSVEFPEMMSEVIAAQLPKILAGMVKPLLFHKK
Outline: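 Compounds were tested for PR agonism in HEK 293T cells bearing a beta-lactamase gene under UAS control. Treatment lasted 16 hr at 37C; signal came from fluorescence of a FRET substrate.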

[11] = target: Progesterone receptor (Homo sapiens) (UniProt P06401); assay: qHTS assay to identify small molecule antagonists of the progesterone receptor (PR) signaling pathway (AID 1346795; active means well fitted inhibition curve with a large enough effect in the signal ratio in the repeat runs, not every such curve was filed as active; the % refers to the signal ratio)
Outline: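 In HEK293T cells bearing the PR-UAS-bla reporter, compound effects on promegestone-driven (1 nM) beta-lactamase expression are assessed after 16 hr using a fluorescent FRET substrate incubated 2 hr at room temperature.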

[12] = qHTS assay to identify small molecule antagonists of the progesterone receptor (PR) signaling pathway - cell viability counter screen (AID 1346798); further: series mostly up to about 92 µM; nearly all actives have a fitted effect of over 50% in size
Outline: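 Following a 4 hr attachment, PR-UAS-bla HEK293T cells in charcoal-stripped FBS medium were exposed to compounds with R5020 for 16 hr; CellTiter-Glo was added and luminescence read after 30 min at room temperature.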

[13] = qHTS assay to identify small molecule agonists of the progesterone receptor (PR) signaling pathway - cell viability counter screen (AID 1346799; calls by dose curve; further: nearly all actives have a fitted effect of over 45% in size; further: potency means the concentration at half of the fitted maximal effect)
Outline: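 Here, 3,000 PR-UAS-bla HEK293T cells per well were treated with compounds for 16 hr after a 6 hr preincubation at 37C and 5% CO2; cell viability is the CellTiter-Glo luminescence signal.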

[14] = qHTS assay to identify small molecule antagonists of the TGF-beta/Smad signaling pathway - cell viability counter screen (AID 1346824); further: nearly all actives have a fitted effect of over 50% in size
Outline: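 SBE-bla HEK 293T cells, incubated overnight, then compound plus 0.25 ng/mL TGF-beta1 (stock added) for 5 hr at 37 C. Viability was read in the same wells by CellTiter-Glo luminescence after 30 min at room temperature.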

[15] = qHTS assay to identify small molecule agonists of the TGF-beta/Smad signaling pathway - cell viability counter screen (AID 1346829); further: top concentration of the series differs between compounds; nearly all actives have a fitted effect of over 45% in size
Outline: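 Compound-treated SBE-bla HEK 293T cells (5 hr, 37 C) were assessed for viability with CellTiter-Glo in parallel with the reporter read.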

[16] = qHTS assay to identify small molecule agonists of the TGF-beta/Smad signaling pathway (AID 1346859; active means well fitted activation curve with a large enough effect in the signal ratio in the repeat runs, not every such curve was filed as active; the % refers to the signal ratio; further: series mostly up to about 77 µM)
Outline: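 Each well held 4,000 SBE-bla HEK 293T cells incubated overnight before compound addition; 5 hr later the cleavable FRET substrate went on for 2 hr at room temperature, and fluorescence was read at two emissions.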

[17] = target: Thyrotropin-releasing hormone receptor (Homo sapiens) (UniProt P34981); assay: qHTS assay to identify small molecule agonists of the thyrotropin-releasing hormone receptor (TRHR) signaling pathway (AID 1346891; calls by dose curve; further: series mostly up to about 58 µM)
Thyrotropin-releasing hormone receptor (Homo sapiens), sequence (P34981 whole entry, looked up): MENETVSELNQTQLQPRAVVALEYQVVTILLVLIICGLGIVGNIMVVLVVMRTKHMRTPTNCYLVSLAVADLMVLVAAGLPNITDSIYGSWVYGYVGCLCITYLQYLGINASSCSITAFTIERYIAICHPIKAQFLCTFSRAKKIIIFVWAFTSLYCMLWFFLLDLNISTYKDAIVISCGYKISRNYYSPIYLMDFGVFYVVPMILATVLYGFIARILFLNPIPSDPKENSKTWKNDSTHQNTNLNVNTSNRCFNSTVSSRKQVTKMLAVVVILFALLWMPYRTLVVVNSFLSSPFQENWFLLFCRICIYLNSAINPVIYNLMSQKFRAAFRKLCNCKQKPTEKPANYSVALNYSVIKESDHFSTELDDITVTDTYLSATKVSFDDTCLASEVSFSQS
Outline: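 Screening of agonists relied on calcium signalling in HEK293 cells expressing human TRHR: dye loading 2 h at 37 °C preceded compound addition and a 3-min fluorescence time course.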

[18] = target: Androgen receptor (Homo sapiens) (UniProt P10275); assay: qHTS assay to identify small molecule agonists of the androgen receptor (AR) signaling pathway in the presence of an antagonist (AID 1259381; calls by dose curve; further: nearly all actives have a fitted effect of over 15% in size)
Androgen receptor (Homo sapiens), sequence (P10275 whole entry, looked up): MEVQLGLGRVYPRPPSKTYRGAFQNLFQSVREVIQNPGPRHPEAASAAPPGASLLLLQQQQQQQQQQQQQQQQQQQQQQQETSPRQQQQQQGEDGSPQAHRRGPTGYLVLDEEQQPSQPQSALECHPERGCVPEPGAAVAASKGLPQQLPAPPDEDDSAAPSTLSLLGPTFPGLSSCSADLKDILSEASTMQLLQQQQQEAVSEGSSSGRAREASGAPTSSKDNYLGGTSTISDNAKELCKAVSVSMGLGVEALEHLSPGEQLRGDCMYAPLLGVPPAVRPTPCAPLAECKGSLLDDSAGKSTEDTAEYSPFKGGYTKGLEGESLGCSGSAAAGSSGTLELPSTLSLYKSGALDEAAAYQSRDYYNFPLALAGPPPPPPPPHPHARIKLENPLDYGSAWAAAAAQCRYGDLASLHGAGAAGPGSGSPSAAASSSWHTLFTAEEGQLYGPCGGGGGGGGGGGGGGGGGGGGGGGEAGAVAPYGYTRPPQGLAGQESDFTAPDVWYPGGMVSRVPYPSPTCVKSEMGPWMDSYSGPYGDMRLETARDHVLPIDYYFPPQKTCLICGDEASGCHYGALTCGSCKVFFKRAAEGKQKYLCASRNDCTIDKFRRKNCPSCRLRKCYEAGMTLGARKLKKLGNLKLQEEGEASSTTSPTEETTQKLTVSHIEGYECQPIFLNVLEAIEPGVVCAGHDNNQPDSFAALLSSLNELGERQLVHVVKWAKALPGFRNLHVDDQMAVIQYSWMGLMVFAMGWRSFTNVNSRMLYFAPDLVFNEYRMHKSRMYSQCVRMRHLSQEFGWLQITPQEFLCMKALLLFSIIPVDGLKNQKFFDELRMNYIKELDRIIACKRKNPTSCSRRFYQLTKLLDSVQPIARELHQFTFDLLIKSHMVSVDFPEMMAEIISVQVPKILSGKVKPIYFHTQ
Outline: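 Using human MDA-kb2 cells with an MMTV promoter–luciferase construct (AR and GR response elements), agonist activity is scored under 3.0uM nilutamide (final) co-treatment; 16hr incubation, 37C, luminescence readout via ONE-Glo.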

[19] = target: Estrogen receptor (Homo sapiens) (UniProt P03372); assay: qHTS assay to identify small molecule agonists of the estrogen receptor alpha (ER-alpha) signaling pathway in the presence of an antagonist (AID 1259383; calls by dose curve; further: top concentration of the series differs between compounds; nearly all actives have a fitted effect of over 15% in size)
Estrogen receptor (Homo sapiens), sequence (P03372 whole entry, looked up): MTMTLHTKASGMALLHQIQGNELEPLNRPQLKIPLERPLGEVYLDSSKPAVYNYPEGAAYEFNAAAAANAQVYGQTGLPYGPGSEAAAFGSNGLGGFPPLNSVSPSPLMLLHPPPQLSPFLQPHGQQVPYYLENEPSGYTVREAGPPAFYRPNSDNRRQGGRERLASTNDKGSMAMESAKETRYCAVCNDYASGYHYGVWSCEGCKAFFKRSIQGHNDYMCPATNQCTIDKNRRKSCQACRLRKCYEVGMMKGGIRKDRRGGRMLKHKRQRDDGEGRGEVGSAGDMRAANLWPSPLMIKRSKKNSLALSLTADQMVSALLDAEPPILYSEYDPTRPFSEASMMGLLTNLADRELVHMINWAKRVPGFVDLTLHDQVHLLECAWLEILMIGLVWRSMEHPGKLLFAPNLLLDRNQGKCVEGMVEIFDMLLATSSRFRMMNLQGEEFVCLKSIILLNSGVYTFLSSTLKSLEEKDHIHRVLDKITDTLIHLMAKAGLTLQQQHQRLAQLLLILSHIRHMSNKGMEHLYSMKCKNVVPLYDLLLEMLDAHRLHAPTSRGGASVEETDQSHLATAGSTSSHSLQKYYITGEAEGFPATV
Outline: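 Using VM7Luc4E2 cells seeded 24hr before treatment, antagonist ICI-182,780 (10.0nM final) was added, followed by compounds at 15 concentrations. Plates incubated 22hr; ONE-Glo luminescence quantified reporter activity.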

[20] = target: Thyrotropin-releasing hormone receptor (Homo sapiens) (UniProt P34981); assay: qHTS assay to identify small molecule antagonists of the thyrotropin-releasing hormone receptor (TRHR) signaling pathway (AID 1346877; active means well fitted inhibition curve with a large enough effect in the repeat runs, not every such curve was filed as active; further: series mostly up to about 51 µM)
Outline: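 Screening used HEK293 cells engineered with TRHR, with a brief 5 min room-temperature compound exposure preceding addition of TRH to 1 nM. The read-out was kinetic calcium-dye fluorescence, concentration-response from 15 doses in triplicate.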

Measured: Potency

O=C(O)Cc1c[nH]c2ccccc12
not listed: [17] | [18] | [19] | [20]
inactive: all other assays above

CCCCCC(C)=O
inactive and 61.1 µM (active): [13]
inactive and 27.3 µM (active): [1]
not listed: [7] | [8] | [18] | [19] | [20]
inactive: all other assays above

Cc1ccc(C(C)C)cc1
not listed: [2] | [3] | [20]
inactive: all other assays above

COC(=O)OC
not listed: [18] | [19] | [20]
inactive: all other assays above

Cc1cc(CC(=O)O)n(C)c1C(=O)c1ccc(Cl)cc1
not listed: [11] | [16] | [18] | [19]
inactive: all other assays above

CN1Cc2c(N)cccc2C(c2ccccc2)C1 (stereo unspecified)
not listed: [13] | [17] | [18] | [19] | [20]
inactive: all other assays above
